In the library only some 3.4% were active in any assay of this set; here they are far more common.
hgDAF-12 ag – activates the H. glycines DAF-12 receptor ligand-binding domain. HEK293 GAL4-hgDAF12 UAS-luciferase reporter, agonist luminescence; normalized to butyrate control. activation, % at 6.8 µM. 1.8% of 370,000 active. AID 687014;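 active means activation above a cutoff set at the mean of all screened compounds plus 3 SD, cut at about 10% in these data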;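 further: 0% = DMSO wells and 100% = sodium butyrate wells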
hcDAF12 agonist – activators of H. contortus DAF-12 nuclear receptor | 1.4% of 370,000 active | activation, % at 6.8 µM | HEK293 hcDAF-12 lit1-tk-luc reporter, luminescence; 0% DMSO, 100% Δ7-dafachronic acid;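 active means activation above the mean of all tested compounds plus 3 SD, cut at about 5.5% in these data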;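 further: 100% = response to 3 µM Δ7-dafachronic acid high control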
ssDAF-12 act – activates DAF-12 receptor from parasite S. stercoralis; activation, % at 6.8 µM; HEK293 ssDAF-12/GRIP1 lit1-tk-luc reporter, luminescence; % of 3 µM dafachronic acid response; 1% of 370,000 active;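 active means activation above the mean over all tested compounds plus 3 SD, cut at about 0.9% in these data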;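 further: 0% = DMSO-only wells and 100% = 3 µM delta7-dafachronic acid wells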
APP 5'UTR act – activates APP 5'UTR luciferase reporter. SH-SY5Y APP 5'UTR luciferase reporter, luminescence; zero percent = DMSO vehicle wells. activation, % at 2 µM. 1% of 190,000 active;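 active means activation above a set limit, based on mean plus 3 SD of controls, cut at about 140% in these data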
NF-kB neuron act – compounds increasing NF-kB expression in human neuronal cells; NF-kB reporter expression; stronger effect = higher value; fold change at 12.5 µM; 1.6% of 190,000 active; in the data active means fold change above about 3.3
Active calls of the source: *; nt = no result shown.

SMILES	hgDAF-12 ag	hcDAF12 agonist	ssDAF-12 act	APP 5'UTR act	NF-kB neuron act
COc1ccc(N2CCN(CCNS(=O)(=O)c3ccccc3[N+](=O)[O-])CC2)cc1	-1.6	-3.5	-1.0	nt	nt
COc1ccc(-c2nc(Cn3c(SCc4ccc(C)cc4)nc4ccncc43)c(C)o2)cc1OC	11.5*	3.0	-1.2	35.3	0.91
Cc1ccc(C(=O)Nc2nc(C(C)(C)C)cs2)s1	7.5	2.0	-1.5	105.8	4.98*
COc1ccccc1Oc1ccc(N/C=C/C(=O)c2ccco2)cc1	8.9	4.0	-1.2	71.8	5.21*
CCOC(=O)c1c(C)[nH]c(C(=O)OCC(=O)N(C)CC(=O)Nc2ccccc2Cl)c1C	2.3	3.0	1.0*	nt	nt
CN1C(=O)[C@@]2(C3=C(CCCC3=O)OC3=C2C(=O)OC2(CCCCC2)C3)c2ccccc21	-0.8	-0.6	-0.9	nt	nt
O=C(Nc1ccc2c(c1)OCO2)c1ccccn1	11.4*	1.8	0.2	nt	nt
O=C(Nc1cccnc1Cl)c1cccnc1Cl	-0.4	-0.7	-1.6	-5.1	1.15
CN(C)c1ccc(/C=C/c2nc3ccccc3s2)cc1	-9.9	-4.0	-2.6	13.7	0.6
COc1ccc(-c2ccc(C(=O)Nc3ccc4c(c3)OCO4)c3occc23)c(C)c1	13.2*	2.9	0.2	nt	nt
N/C(=N\OC(=O)c1ccco1)c1cccc(Br)c1	8.4	6.1*	0.1	136.6*	2.97
Cc1ccc2nc(N3C(=O)C(O)=C(C(=O)c4cc5ccccc5o4)C3c3cccs3)sc2c1 (stereo not drawn)	nt	nt	nt	160.4*	3.7*
CC(C)CN1C(=O)C[C@]2(C(=O)N(C)c3ccc(NC(=O)C(F)(F)F)cc32)C1c1ccccc1 (stereo partly drawn)	1.0	1.2	-0.8	nt	nt
Cc1csc(=NC(=O)c2ccccc2)n1C	10.2	2.7	0.7	101.6	3.63*
COc1ccc(-n2c(SCC(=O)Nc3ccc(S(=O)(=O)Nc4nccs4)cc3)nnc2-c2cccs2)cc1	-1.6	-2.0	-1.1	nt	nt
CC(C)(C)c1cc(NCCCn2ccnc2)n2ncc(-c3ccc(Cl)cc3)c2n1	10.4*	1.5	-0.8	21.0	0.76
COC(=O)[C@]12C[C@H](CC(=O)N3CCSCC3)C(=O)N(Cc3ccc(Cl)cc3Cl)C1=C[C@H](COCc1ccccc1)O[C@@H]2C	1.4	0.1	-1.5	nt	nt
CCOC(=O)[C@]12CCCC3=C1N(CCC3)C(=O)[C@@H](CC(=O)NCc1ccc(OC)c(OC)c1)C2	-3.7	-2.0	-0.7	nt	nt
CC(=O)NCc1ccc(-c2csc(-c3cccs3)n2)cc1	12.4*	2.7	-0.8	nt	nt
CC(=O)Cc1nsc(Nc2ccc3c(c2)OCCO3)n1	11.6*	2.2	0.2	92.1	2.14
Nc1ccc2nn(-c3ccccc3)nc2c1	7.8	4.2	-0.4	92.6	3.04
O=C(NCc1ccccc1)OC1CCC12CCC(c1ccccc1)CC2 (stereo not drawn)	3.2	-0.1	-1.4	nt	nt
COc1ccc(C2Nc3ccc4ccccc4c3-c3c2c(=O)oc2ccccc32)cc1 (stereo not drawn)	0.7	3.6	1.4*	6.2	1.1
COc1ccc(CN2C3=N[C@H](c4ccccc4)CC(=O)N3/C(=C\c3ccccc3)C2c2ccco2)c(OC)c1 (stereo partly drawn)	-1.3	0.5	-0.4	nt	nt
CCSc1nsc(NC(=O)Nc2ccccc2F)n1	11.3*	2.4	-0.5	nt	nt
SMILES	hgDAF-12 ag	hcDAF12 agonist	ssDAF-12 act	APP 5'UTR act	NF-kB neuron act
O=C(Nc1ccc(C(=O)c2ccccc2)cc1)c1ccccc1	11.2*	0.4	-1.1	nt	nt
CN(C)c1ccc(CN(Cc2ccco2)C(=O)c2ccco2)cc1	-2.1	-1.4	-1.4	nt	nt
CCOC(=O)CC(=O)CSc1nc2ccc(C)cc2cc1C#N	10.6*	4.5	0.9*	31.9	8.31*
O=C(O)c1cccc(S(=O)(=O)Nc2ccc(OCc3ccccc3)cc2)c1	1.0	0.8	-1.1	nt	nt
CCNC(=O)Nc1nc2ccccc2s1	13.2*	0.4	-0.4	77.4	2.65
O=C(/C=C/c1cn(CC(O)CN2CCCCCC2)c2ccccc12)c1cccs1 (stereo not drawn)	1.3	1.6	-0.6	-0.7	1.49
CCOC(=O)c1ccc(Nc2cnc3ccccc3n2)cc1	7.7	-0.1	0.3	135.8*	5*
COC(=O)C1CN(C2CCCC2)CCS(=O)(=O)N1Cc1ccc(C)cc1 (stereo not drawn)	-0.9	-2.1	-1.7	nt	nt
O=C(CN1CCOCC1)Nc1ccc([N+](=O)[O-])cc1Br	-0.3	0.7	1.3*	0.8	nt
CCOc1ccc(N(CC(=O)Nc2c(C)n(C)n(-c3ccccc3)c2=O)S(=O)(=O)c2cc(OC)ccc2OC)cc1	2.2	-0.9	-1.3	nt	nt
